This is a sample that favours compounds with a hit; in the whole collection about 0.25% have one here.
Tb PFK inh: inhibitors of T. brucei phosphofructokinase; T. brucei PFK, ADP-Glo luminescence; Potency, µM (titrated, usually from 57.5 µM), inactives show at the highest dose activity, negative = inhibition, actives largely listed as inhibitors; actives 0.17% (n = 330,000);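 note: 0% = uninhibited 1x PFK enzyme wells and -100% = no-enzyme wells; nearly all actives have a fitted effect of over 60% in size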
Target sequence (O15648 whole entry, looked up): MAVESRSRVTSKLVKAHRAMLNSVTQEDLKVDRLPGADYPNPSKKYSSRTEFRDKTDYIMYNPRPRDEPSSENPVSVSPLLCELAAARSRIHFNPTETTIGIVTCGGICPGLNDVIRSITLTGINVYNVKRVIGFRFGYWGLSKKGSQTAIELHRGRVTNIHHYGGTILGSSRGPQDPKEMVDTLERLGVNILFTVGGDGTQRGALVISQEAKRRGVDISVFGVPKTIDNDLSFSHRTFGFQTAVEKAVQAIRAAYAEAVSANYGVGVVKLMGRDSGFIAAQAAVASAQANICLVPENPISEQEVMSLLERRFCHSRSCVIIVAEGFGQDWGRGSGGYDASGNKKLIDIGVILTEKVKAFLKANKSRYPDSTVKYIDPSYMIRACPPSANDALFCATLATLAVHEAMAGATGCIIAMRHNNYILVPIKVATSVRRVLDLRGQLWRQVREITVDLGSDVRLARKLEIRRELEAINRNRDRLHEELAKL
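Luminescent ADP detection (ADP-Glo, two-step: ATP depletion then ADP-to-ATP conversion for luciferase) reported PFK activity after 45 min room-temperature reaction of 1.25 nM enzyme with 0.5 mM F6P and 0.1 mM ATP at pH 8.0.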
PGK inhibitor: inhibitors of T. brucei phosphoglycerate kinase. PGK/GAPDH coupled, Kinase-Glo luminescence, 60 min. P07378. AID 602233. Potency, µM (series often up to 57.5 µM), for inactives: at the highest dose activity change, negative = inhibition, usual class: inhibitors. actives 0.043% (n = 380,000); note: % is set by controls: 0 for no effect and ±100 for the full control effect; nearly all actives have a fitted effect of over 60% in size
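Luminescent ATP detection (Kinase-Glo Plus) follows a 60-minute room-temperature incubation, with wells lacking PGK as controls. Buffer: 100 mM TEA (pH 7.6), 5 mM MgCl2, 0.01% Tween-20. Coupling enzyme GAPDH (100 nM final) supplies unstable 1,3-BPG in-well.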
Chronic BCR inh: chronic active BCR signaling inhibition; ABC-DLBCL IkBa-CBG/CBR reporter, luminescence ratio, 4 h; Potency, µM (doses to about 46.1 µM), for inactives: top-dose activity change, negative = inhibition, most hits filed as inhibitors; actives 0.05% (n = 340,000); AID 493014; active = well fitted inhibition curve with a large enough effect in the signal ratio, with a control signal flat, not every such curve was filed as active; inconclusive = small, poorly fitted or top-dose-only effect, or effect the other way, or a change in a side signal; the % refers to the signal ratio;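 note: plate controls were basal doxycycline-induced cells for no effect and cells given 10 µM MG132 for full effect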
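TMD8 ABC-DLBCL cells carrying doxycycline-inducible green luciferase fused to IkappaBalpha plus unfused red luciferase were exposed to compounds (up to 46 uM) for 4 hrs at 37C. Activity came from the overlap-corrected green/red luminescence ratio.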
ERG-DNA inh: blocks human ERG Ets domain binding to DNA; P11308; fluorescence polarization, His-ERG Ets domain / labelled DNA; Potency, µM (titrated, usually from 76.9 µM), for inactives: at the top dose FP activity, negative = inhibition, actives largely listed as inhibitors; actives 0.028% (n = 370,000); active = well fitted inhibition curve with a large enough effect in the polarisation, with a control signal flat; inconclusive = small, poorly fitted or top-dose-only effect, or effect the other way, or a change in a side signal; inactive = no such curve, though single readings can be large or run the other way; the % refers to the polarisation;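 note: polarization taken with two DNA probes labelled with fluorescein and Texas red; % of control where 0% means no effect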
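His-tagged ERG Ets domain (1 uM in the protein solution; 300mM KCl, 50mM Tris-HCl, 1mM EDTA, 1mM DTT, pH 7.5) received compound, then a probe mix of 5 nM fluorescein-DNA and 100nM Texas-615-DNA. Fluorescence polarization was read for both dyes.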
Pin1 inhibitor: inhibitors of human Pin1. AID 504891. Q13526. actives 0.009% (n = 390,000). Potency, µM (highest dose often 115 µM), without a hit: at the highest dose activity, negative = inhibition, actives largely listed as inhibitors. Pin1 FP peptide displacement, HiFluor488, 10 min; active = well fitted inhibition curve with a large enough effect in the polarisation, with a control signal flat, not every such curve was filed as active; inconclusive = small, poorly fitted or top-dose-only effect, or effect the other way, or a change in a side signal; inactive = no such curve, though single readings can be large or run the other way; the % refers to the polarisation; note: % is set by controls: 0 for no effect and ±100 for the full control effect
Target sequence (Q13526 whole entry, looked up): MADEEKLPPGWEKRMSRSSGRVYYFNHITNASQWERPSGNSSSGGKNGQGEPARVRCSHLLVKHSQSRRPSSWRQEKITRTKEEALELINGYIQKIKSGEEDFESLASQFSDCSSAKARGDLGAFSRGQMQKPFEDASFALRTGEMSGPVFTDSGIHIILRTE
* hit, by the source's call; i = inactive; ? = inconclusive; . = not tested or not shown. Unless noted, calls come from the whole dose curve; as a rule, active = well fitted curve in the direction sought with a large enough effect; inconclusive = small, poorly fitted or top-dose-only effect, or another doubt; inactive = no such curve, though single readings can be large; an effect the other way counts as inactive or inconclusive. Potency is the fitted concentration of half-maximal effect.

SMILES	Tb PFK inh	PGK inhibitor	Chronic BCR inh	ERG-DNA inh	Pin1 inhibitor
Cc1ccc(/C=C/C(=O)Nc2ccc(S(=O)(=O)Nc3onc(C)c3C)cc2)cc1	2%	-3%	?	28µM*	?
CCOC(=O)c1c(/C=N/Nc2ccccc2)c2sc(C)cc2n1C	-5%	.	?	.	.
O=c1cc(-c2ccc(O)cc2)oc2c(O)c(O)c(O)c(O)c12	-20%	4.5µM*	5%	-1%	?
C=CCNC(=S)NNC(=O)COc1ccc2cc(Br)ccc2c1	5%	1%	?	-1%	8%
O=c1c(O[C@@H]2O[C@H](CO)[C@@H](O)[C@H](O)[C@H]2O)c(-c2ccc(O)c(O)c2)oc2cc(O)cc(O)c12	?	.	14%	.	.
Cc1cc(O)ccc1N=Cc1c(C(F)(F)F)[nH][nH]c1=O	-9%	.	?	6.3µM*	7%
Cc1ccc(C)n1-c1cccc(C(=O)O)c1	11µM*	.	-12%	.	.
O=C(O)c1cc2c(s1)-c1ccccc1CC2	7%	0%	?	16µM*	-1%
O=C(O)/C=C/c1ccc([N+](=O)[O-])o1	0%	16µM*	4%	4%	-23%
CC(=O)Nc1nc2ccc(-c3nc4ccccc4o3)cc2s1	10%	6%	15µM*	5%	0%
CC(=O)Nc1ccc(S(=O)(=O)N2CCN(S(=O)(=O)c3c(F)cccc3F)CC2)cc1	.	.	.	.	34%
O=C1NC(=O)N(Cc2ccco2)C(=O)/C1=C/C=C/c1ccco1	30µM*	?	0%	67%	?
CC(=O)c1ccc(NC(=O)c2ccc3nc(-c4ccco4)c(-c4ccco4)nc3c2)cc1	-21%	?	?	1%	19µM*
O=C(Nc1ccccc1)c1ccc2nc(-c3ccco3)c(-c3ccco3)nc2c1	-3%	-7%	11%	2%	?
O=C(O)C1Nc2c(O)cc(Cl)c([N+](=O)[O-])c2C2C=CCC12 (stereo unspecified)	?	4.5µM*	2%	9%	.
O=C(NCCCO)c1ccc2nc(-c3ccco3)c(-c3ccco3)nc2c1	-17%	-6%	?	11%	?
CN(C)c1cccc(-c2cnc(N3CCC(c4ncc[nH]4)CC3)s2)c1	.	.	.	.	-2%
C/C(=N/NC(=O)COc1cc(C)ccc1C(C)C)C(=O)O	0%	-8%	10µM*	6%	0%
COc1ccc(C2N(Cc3ccccc3)C(=O)c3ccccc3N2C)cc1COc1ccc(NC(C)=O)cc1 (stereo unspecified)	.	.	.	.	24%
C=CCNC(=S)NNC(=O)COc1cccc(Cl)c1	4%	4%	18µM*	-3%	-19%
Cc1cc2ccccc2n1CCNC(=O)c1cccc(Cl)c1	.	2%	.	4%	1%
COCCCNc1c2c3c(cccc3[nH]c1=O)C(=O)c1ccccc1-2	0%	-2%	?	7.1µM*	?
CCn1c(=O)cc(SCC(=O)N2CCN(c3ccccn3)CC2)c2ccccc21	1%	i	16µM*	0%	4%
CCOC(=O)C1=C(C)N=c2s/c(=C/c3ccc(OCC(=O)O)c(OC)c3)c(=O)n2C1c1ccc(Cl)cc1 (stereo unspecified)	.	14µM*	.	32%	?
O=C(COC(=O)C12CC3CC(CC(Cl)(C3)C1)C2)NCc1ccco1	.	.	.	.	1%
SMILES	Tb PFK inh	PGK inhibitor	Chronic BCR inh	ERG-DNA inh	Pin1 inhibitor
CCn1c(=O)cc(SCC(=O)N2CCN(c3ccccc3F)CC2)c2ccccc21	0%	-1%	?	3%	3%
Cc1cc2c(s1)c1cnn(Cc3cc(C(F)(F)F)cc(Cl)c3F)c(=O)c1n2C	.	.	.	.	4%
C[n+]1c2cc(N)ccc2cc2ccc(N)cc21	.	4%	.	35µM*	?
Cc1ccc(/C=C/C(=O)c2nc3ccccc3[nH]2)cc1	-4%	1%	13µM*	8%	12%
Cc1cc(C=O)c(C)n1-c1cc(C(=O)O)cc(C(=O)O)c1	?	10µM*	-1%	-10%	-18%
Cc1cc2ccccc2n1CCNC(=O)c1cccs1	2%	-9%	5%	32µM*	.
Cc1cc2c(s1)c1cnn(Cc3cc(OC(F)(F)F)ccc3F)c(=O)c1n2C	.	.	.	.	1%
O=c1c2ccccc2nc2sc(NCc3ccccc3)nn12	.	.	.	.	-11%
O=C(NCCO)Nc1ccc2nc(-c3ccco3)c(-c3ccco3)nc2c1	1.9µM*	.	?	.	.
CN1C(=O)/C(=C/C=C/c2ccco2)C(=O)NC1=S	?	28µM*	10%	84%	?
CCc1ccc(/C(C)=N/NC(=O)CNC(=O)/C=C/c2ccco2)cc1	.	14µM*	.	-5%	.
CC1C(=O)N2CCCc3cc(NC(=O)c4ccccc4Br)cc1c32 (stereo unspecified)	-2%	6%	23µM*	-7%	-10%
CCOC(=O)N1CCN(/[N+]([O-])=N/Oc2ccc([N+](=O)[O-])cc2[N+](=O)[O-])CC1C (stereo unspecified)	.	.	.	.	-3%
Nc1ccc2ccccc2c1	.	-8%	.	-5%	0%
COc1cccc(C2c3c(ncn(-c4cccnc4)c3=N)Oc3ccc4ccccc4c32)c1 (stereo unspecified)	.	.	.	.	4%
COC(=O)c1ccc(-c2ccc(OC)c(C3C4C=CCC(C)C4C(=O)N3Cc3ccccc3)c2)cc1 (stereo unspecified)	.	.	.	.	-3%
O=c1c(O[C@@H]2O[C@H](CO)[C@H](O)[C@H](O)[C@H]2O)c(-c2ccc(O)c(O)c2)oc2cc(O)cc(O)c12	6.7µM*	.	1%	.	.
O=C1NC(=O)N(Cc2ccccc2)C(=O)/C1=C\C=C\c1ccco1	-22%	10%	?	?	?
COc1ccc(C2Nc3ccccc3C(=O)N2c2ccc(Cl)cc2)cc1COc1ccc(NC(C)=O)cc1 (stereo unspecified)	.	.	.	.	22%
O=C(O)c1cccc(-n2cccc2/C=C2/NC(=O)N(c3ccc(Cl)cc3)C2=O)c1	?	3.2µM*	?	-16%	.
COc1ccc(C2Nc3ccccc3C(=O)N2Cc2ccccc2)cc1COc1ccc(C#N)cc1 (stereo unspecified)	.	.	.	.	15%
COc1cc(-c2nn3c(C4CCCCC4)nnc3s2)cc(OC)c1OC	4%	-6%	?	1%	-3%
CCN1CCN(c2nc(C)nc3c2sc(=S)n3C)CC1	19µM*	-5%	5%	-1%	-4%
COc1ccc(-c2nn3c(C4CCCCC4)nnc3s2)cc1OC	-26%	-5%	14µM*	7%	?
CCc1ccc(/C(C)=N/NC(=O)CNC(=O)/C=C/c2ccccc2OC)cc1	-1%	1%	-15%	-2%	4%
CCCCN(C)C(=O)CS(=O)(=O)Cc1nc(-c2cccc(OC)c2)oc1C	-5%	2%	2%	20µM*	-2%
O=C(O)Cc1cccc(=O)c(O)c1C(=O)O	.	13µM*	.	-11%	.

Screens as filed in PubChem BioAssay.
